# Measured values reported in publication PMC7862700, “An all-to-all approach to the identification of sequence-specific readers for epigenetic DNA modifications on cytosine”.
# Assays:
# Assay in all cases: DAPPL (digital affinity profiling via proximity ligation, sequencing); 10 mM Tris-HCl pH 7.5, 50 mM NaCl, 1 mM DTT, 4% glycerol, room temperature, 30 min; GST-TFs on glutathione beads, 16-mer random dsDNA library, 0.1% formaldehyde crosslink after washing; high values mean tight binding
# [1] = biological target: T1, FLI1 (Homo sapiens, UniProt Q01543 1-452); conditions: protein: recombinant; tags: N-terminal GST; dsDNA, one strand shown
# T1 sequence: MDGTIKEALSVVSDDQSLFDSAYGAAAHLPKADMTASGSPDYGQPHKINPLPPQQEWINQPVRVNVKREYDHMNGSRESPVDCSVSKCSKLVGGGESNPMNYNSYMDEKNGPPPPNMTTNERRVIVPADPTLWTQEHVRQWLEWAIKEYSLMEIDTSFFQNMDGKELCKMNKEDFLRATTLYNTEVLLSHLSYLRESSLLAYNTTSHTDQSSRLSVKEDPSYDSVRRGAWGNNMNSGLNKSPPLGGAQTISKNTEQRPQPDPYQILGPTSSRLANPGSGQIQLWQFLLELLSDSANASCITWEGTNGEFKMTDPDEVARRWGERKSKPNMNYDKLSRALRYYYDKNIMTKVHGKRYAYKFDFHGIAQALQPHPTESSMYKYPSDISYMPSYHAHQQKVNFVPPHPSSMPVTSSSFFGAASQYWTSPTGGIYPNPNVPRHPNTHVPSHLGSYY
# Summary of the method: (§1)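 Beads coated with glutathione captured GST-fused human transcription factors that had been expressed in yeast, and the factors were then given DNA barcodes and pooled with a tag-only sample. The pools were incubated with 200 nmole of a random double-stranded 16-mer DNA library in Tris/NaCl/DTT/glycerol buffer for 30 min at room temperature, washed, crosslinked with 0.1% formaldehyde and proximity-ligated with BsaI/T4 ligase at 37 °C for 1 h. PCR amplification and Illumina NextSeq500 sequencing came last. Binding signal is each hexamer's read frequency for a factor divided by its frequency for the tag-only sample.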
# [2] = biological target: T2, ELK1 (Homo sapiens, UniProt P19419 1-428); conditions: protein: recombinant; tags: N-terminal GST; dsDNA, one strand shown
# T2 sequence: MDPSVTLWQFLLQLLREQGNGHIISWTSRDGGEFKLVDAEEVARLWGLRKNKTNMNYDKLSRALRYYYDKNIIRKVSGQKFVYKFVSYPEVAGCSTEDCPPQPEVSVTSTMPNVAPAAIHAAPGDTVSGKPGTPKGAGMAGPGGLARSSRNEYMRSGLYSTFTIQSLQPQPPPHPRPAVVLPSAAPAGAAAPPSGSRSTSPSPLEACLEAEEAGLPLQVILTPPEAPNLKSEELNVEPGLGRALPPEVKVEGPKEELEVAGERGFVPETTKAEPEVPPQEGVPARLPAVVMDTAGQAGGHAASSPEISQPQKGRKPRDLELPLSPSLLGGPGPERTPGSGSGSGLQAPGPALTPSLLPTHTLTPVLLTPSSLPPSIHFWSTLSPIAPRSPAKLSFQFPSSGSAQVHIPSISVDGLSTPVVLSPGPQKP
# Summary of the method: as §1
# [3] = biological target: T3, GABPA (Homo sapiens, UniProt Q06546 1-454); conditions: protein: recombinant; tags: N-terminal GST; dsDNA, one strand shown
# T3 sequence: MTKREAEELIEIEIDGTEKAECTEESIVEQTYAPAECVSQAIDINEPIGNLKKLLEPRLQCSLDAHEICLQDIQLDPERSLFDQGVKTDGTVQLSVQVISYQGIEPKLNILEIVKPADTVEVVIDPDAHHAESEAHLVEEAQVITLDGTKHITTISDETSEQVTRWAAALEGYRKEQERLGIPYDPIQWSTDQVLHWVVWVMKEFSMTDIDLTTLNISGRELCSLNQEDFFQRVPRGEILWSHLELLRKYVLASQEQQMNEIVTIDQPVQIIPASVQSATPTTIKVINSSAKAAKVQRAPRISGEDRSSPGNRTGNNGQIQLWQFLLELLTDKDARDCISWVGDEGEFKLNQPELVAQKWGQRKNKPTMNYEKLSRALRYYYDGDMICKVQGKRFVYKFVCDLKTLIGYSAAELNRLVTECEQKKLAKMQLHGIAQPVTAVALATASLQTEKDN
# Summary of the method: as §1
# [4] = biological target: T4, ERG (Homo sapiens, UniProt P11308 1-479); conditions: protein: recombinant; tags: N-terminal GST; dsDNA, one strand shown
# T4 sequence: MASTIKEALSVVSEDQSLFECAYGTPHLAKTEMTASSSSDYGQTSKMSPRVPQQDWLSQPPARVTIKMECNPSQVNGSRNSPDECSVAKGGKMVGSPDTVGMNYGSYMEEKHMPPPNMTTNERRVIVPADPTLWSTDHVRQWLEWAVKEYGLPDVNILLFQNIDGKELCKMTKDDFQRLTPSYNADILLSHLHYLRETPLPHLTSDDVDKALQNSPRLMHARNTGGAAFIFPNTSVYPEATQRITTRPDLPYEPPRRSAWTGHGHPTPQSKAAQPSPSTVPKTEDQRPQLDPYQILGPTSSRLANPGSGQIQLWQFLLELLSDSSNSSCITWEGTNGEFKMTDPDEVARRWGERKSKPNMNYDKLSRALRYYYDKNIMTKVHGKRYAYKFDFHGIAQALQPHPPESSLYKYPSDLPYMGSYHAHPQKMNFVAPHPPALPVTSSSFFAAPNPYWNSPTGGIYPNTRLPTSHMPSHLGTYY
# Summary of the method: as §1
# [5] = biological target: ELF1 (Homo sapiens, UniProt P32519 1-619); conditions: protein: recombinant; tags: N-terminal GST; dsDNA, one strand shown
# Sequence of ELF1 (P32519 whole entry): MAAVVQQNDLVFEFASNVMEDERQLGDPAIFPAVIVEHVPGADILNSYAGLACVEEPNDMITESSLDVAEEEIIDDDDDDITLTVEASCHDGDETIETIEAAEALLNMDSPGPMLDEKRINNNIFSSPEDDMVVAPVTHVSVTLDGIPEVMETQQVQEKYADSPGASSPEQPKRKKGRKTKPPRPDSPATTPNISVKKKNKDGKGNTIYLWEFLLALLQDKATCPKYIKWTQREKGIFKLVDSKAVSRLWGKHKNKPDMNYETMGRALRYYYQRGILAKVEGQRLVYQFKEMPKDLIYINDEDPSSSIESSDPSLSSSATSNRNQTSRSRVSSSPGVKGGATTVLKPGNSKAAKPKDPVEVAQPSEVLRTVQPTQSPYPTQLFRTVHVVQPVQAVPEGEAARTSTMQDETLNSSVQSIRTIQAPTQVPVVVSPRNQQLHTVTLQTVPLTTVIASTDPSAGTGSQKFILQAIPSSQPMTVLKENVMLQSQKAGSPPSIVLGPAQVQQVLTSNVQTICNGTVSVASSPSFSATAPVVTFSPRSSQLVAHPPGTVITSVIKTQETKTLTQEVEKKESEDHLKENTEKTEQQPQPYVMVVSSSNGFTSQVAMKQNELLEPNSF
# Summary of the method: as §1
# [6] = biological target: T5, EHF (Homo sapiens, UniProt Q9NZC4 1-300); conditions: protein: recombinant; tags: N-terminal GST; dsDNA, one strand shown
# T5 sequence: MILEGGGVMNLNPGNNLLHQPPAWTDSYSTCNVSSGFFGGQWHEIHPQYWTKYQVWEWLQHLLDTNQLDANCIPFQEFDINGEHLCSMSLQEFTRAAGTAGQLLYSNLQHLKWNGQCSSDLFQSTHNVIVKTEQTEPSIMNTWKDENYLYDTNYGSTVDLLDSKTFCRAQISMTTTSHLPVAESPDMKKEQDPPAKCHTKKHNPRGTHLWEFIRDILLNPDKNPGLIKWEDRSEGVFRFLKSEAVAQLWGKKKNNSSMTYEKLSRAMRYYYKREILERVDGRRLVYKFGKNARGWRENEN
# Summary of the method: as §1
# [7] = biological target: SPI1 (Homo sapiens, UniProt P17947 1-270); conditions: protein: recombinant; tags: N-terminal GST; dsDNA, one strand shown
# Summary of the method: as §1
# [8] = biological target: SPIB (Homo sapiens, UniProt Q01892 1-262); conditions: protein: recombinant; tags: N-terminal GST; dsDNA, one strand shown
# Sequence of SPIB (Q01892 whole entry): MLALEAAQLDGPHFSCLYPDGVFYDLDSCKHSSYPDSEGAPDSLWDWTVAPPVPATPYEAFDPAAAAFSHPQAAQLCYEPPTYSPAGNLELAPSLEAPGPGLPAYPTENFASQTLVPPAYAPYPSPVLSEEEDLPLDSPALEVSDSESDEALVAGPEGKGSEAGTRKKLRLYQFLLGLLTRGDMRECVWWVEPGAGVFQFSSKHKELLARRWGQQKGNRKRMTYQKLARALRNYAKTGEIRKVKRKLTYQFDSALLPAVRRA
# Summary of the method: as §1
# [9] = biological target: T6, ELK3 (Homo sapiens, UniProt P41970 1-407); conditions: protein: recombinant; tags: N-terminal GST; dsDNA, one strand shown
# T6 sequence: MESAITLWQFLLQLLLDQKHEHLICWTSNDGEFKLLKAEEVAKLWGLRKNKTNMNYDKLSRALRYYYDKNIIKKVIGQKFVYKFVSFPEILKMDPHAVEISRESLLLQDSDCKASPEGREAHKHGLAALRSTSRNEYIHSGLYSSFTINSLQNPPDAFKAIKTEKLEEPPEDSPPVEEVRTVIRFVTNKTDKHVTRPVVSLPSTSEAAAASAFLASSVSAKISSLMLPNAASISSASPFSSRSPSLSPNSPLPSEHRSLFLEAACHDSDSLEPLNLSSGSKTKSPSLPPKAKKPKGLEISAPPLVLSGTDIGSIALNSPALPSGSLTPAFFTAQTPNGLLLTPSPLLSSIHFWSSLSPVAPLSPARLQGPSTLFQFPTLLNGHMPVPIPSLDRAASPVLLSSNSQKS
# Summary of the method: as §1
# [10] = biological target: T7, FEV (Homo sapiens, UniProt Q99581 1-238); conditions: protein: recombinant; tags: N-terminal GST; dsDNA, one strand shown
# T7 sequence: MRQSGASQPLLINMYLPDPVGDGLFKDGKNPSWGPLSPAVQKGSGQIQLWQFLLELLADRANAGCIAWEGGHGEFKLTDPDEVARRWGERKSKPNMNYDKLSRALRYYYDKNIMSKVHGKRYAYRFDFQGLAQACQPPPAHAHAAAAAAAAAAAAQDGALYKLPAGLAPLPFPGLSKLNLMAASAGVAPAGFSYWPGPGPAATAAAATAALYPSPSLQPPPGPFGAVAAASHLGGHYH
# Summary of the method: as §1
# [11] = biological target: ETV5 (Homo sapiens, UniProt P41161 1-510); conditions: protein: recombinant; tags: N-terminal GST; dsDNA, one strand shown
# Sequence of ETV5 (P41161 whole entry): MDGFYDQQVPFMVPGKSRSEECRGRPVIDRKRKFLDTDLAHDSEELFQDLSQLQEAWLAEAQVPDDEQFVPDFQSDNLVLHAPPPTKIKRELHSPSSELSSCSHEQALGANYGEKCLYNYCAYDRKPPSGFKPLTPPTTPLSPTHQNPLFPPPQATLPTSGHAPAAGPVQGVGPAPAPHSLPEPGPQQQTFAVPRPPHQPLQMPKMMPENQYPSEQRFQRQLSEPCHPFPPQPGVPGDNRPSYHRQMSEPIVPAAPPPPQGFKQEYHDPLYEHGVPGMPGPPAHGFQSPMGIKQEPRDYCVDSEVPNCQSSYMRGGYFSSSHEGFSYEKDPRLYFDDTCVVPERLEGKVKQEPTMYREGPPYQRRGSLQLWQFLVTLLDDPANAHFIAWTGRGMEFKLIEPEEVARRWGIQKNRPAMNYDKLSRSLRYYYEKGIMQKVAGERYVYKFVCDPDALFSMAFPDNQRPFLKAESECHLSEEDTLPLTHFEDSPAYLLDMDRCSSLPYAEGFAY
# Summary of the method: as §1
# [12] = biological target: HSF1 (Homo sapiens, UniProt Q00613 1-529); conditions: protein: recombinant; tags: N-terminal GST; chain copies: 3; dsDNA, one strand shown
# Sequence of HSF1 (Q00613 whole entry): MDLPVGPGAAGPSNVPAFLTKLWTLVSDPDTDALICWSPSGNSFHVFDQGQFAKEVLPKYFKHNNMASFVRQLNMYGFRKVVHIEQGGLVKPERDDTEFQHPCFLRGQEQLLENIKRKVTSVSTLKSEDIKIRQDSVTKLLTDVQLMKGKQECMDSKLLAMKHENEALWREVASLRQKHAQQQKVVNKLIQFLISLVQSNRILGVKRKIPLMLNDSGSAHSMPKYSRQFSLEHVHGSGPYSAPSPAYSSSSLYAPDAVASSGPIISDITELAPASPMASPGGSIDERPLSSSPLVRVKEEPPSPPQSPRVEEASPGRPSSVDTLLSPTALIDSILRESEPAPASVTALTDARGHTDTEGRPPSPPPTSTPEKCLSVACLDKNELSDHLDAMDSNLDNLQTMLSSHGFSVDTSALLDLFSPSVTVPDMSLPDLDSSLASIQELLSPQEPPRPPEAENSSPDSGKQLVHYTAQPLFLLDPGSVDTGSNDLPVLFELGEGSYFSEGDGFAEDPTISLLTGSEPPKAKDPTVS
# Summary of the method: as §1
# [13] = biological target: T8, SPIC (Homo sapiens, UniProt Q8N5J4 1-248); conditions: protein: recombinant; tags: N-terminal GST; dsDNA, one strand shown
# T8 sequence: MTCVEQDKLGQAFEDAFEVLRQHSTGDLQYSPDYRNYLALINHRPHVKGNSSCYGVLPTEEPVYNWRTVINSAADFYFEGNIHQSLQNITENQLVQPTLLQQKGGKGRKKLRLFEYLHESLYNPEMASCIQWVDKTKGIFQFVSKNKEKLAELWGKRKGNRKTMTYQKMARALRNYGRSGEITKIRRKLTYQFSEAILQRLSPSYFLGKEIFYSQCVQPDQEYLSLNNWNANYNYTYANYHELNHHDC
# Summary of the method: as §1
# [14] = biological target: ELF4 (Homo sapiens, UniProt Q99607 1-663); conditions: protein: recombinant; tags: N-terminal GST; dsDNA, one strand shown
# Sequence of ELF4 (Q99607 whole entry): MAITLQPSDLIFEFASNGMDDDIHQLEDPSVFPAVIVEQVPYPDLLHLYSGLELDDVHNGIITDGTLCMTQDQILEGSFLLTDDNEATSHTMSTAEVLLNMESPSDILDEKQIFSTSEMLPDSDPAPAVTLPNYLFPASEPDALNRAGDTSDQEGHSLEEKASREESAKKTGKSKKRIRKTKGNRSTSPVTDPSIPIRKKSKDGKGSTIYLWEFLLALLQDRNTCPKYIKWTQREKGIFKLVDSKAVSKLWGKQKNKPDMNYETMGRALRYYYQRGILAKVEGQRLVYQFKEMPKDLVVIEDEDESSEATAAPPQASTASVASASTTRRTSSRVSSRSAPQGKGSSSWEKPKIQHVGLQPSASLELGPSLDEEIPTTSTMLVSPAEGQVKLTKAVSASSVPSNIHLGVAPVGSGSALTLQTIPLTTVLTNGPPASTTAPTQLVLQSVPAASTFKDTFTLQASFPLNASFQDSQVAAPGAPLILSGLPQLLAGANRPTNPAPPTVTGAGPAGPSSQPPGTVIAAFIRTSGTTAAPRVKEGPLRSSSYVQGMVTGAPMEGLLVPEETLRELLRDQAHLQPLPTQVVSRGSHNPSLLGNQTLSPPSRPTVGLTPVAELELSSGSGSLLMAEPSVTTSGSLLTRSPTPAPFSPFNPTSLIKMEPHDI
# Summary of the method: as §1
# [15] = biological target: T9, ELK4 (Homo sapiens, UniProt P28324-2 1-405); conditions: protein: recombinant; tags: N-terminal GST; dsDNA, one strand shown
# T9 sequence: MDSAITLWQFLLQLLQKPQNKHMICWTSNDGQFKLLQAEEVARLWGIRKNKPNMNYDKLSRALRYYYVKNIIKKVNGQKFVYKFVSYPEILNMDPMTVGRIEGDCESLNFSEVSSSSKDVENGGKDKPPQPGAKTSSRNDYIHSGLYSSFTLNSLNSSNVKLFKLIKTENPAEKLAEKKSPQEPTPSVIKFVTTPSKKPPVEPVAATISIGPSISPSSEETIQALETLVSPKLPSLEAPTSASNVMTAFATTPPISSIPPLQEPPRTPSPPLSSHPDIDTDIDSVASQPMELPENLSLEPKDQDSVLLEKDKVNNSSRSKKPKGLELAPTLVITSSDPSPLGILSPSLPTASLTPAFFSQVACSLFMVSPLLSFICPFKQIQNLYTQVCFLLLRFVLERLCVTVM
# Summary of the method: as §1
# [16] = biological target: T10, ETV2 (Homo sapiens, UniProt O00321 1-342); conditions: protein: recombinant; tags: N-terminal GST; dsDNA, one strand shown
# T10 sequence: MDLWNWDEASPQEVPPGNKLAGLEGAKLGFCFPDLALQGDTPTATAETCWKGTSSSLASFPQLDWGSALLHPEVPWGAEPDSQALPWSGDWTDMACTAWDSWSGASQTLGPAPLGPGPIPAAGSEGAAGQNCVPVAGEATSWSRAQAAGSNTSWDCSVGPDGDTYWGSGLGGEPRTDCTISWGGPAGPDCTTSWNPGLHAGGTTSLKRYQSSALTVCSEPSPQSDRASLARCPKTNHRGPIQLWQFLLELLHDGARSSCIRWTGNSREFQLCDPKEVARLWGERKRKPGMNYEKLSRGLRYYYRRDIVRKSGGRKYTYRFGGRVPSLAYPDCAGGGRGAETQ
# Summary of the method: as §1
# [17] = biological target: T11, ELF3 (Homo sapiens, UniProt P78545 1-371); conditions: protein: recombinant; tags: N-terminal GST; dsDNA, one strand shown
# T11 sequence: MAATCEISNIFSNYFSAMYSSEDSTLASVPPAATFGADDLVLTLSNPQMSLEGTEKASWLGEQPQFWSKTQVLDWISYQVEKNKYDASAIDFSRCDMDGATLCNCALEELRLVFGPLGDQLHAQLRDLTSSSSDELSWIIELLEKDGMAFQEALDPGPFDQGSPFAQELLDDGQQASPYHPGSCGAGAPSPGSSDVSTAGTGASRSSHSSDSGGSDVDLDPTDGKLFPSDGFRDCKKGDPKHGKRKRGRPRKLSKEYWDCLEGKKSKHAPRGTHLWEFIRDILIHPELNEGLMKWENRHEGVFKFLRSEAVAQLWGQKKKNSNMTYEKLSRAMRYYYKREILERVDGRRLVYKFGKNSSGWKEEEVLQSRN
# Summary of the method: as §1
# [18] = biological target: CRX (Homo sapiens, UniProt O43186 1-299); conditions: protein: recombinant; tags: N-terminal GST; dsDNA, one strand shown
# Sequence of CRX (O43186 whole entry): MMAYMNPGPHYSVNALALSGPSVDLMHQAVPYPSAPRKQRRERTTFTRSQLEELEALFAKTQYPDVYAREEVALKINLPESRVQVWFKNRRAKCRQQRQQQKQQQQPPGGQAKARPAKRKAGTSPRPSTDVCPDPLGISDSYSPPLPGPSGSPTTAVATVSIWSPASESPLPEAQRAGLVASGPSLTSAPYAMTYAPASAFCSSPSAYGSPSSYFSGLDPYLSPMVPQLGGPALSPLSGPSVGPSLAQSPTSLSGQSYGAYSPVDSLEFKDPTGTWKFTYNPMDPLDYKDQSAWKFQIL
# Summary of the method: as §1
# [19] = biological target: ETV1 (Homo sapiens, UniProt P50549 1-477); conditions: protein: recombinant; tags: N-terminal GST; dsDNA, one strand shown
# Sequence of ETV1 (P50549 whole entry): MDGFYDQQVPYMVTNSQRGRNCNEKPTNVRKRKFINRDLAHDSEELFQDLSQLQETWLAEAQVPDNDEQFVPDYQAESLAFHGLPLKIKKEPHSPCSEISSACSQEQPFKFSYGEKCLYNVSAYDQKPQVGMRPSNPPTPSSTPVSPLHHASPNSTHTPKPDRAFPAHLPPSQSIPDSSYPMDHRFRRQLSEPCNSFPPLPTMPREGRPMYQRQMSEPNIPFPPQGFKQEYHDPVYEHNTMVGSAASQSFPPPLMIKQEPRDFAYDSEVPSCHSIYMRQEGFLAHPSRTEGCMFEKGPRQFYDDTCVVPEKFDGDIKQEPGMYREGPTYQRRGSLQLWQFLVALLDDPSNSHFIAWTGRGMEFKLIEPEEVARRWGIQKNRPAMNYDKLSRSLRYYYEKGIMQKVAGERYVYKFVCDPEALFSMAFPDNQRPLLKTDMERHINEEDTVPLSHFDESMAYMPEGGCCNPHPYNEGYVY
# Summary of the method: as §1
sequence,measurement,setting,value
TTACAC,binding signal,[1],"1.28 fold enrichment (6-mer frequency, TF over GST control)"
same,binding signal,[2],"1.26 fold enrichment (6-mer frequency, TF over GST control)"
same,binding signal,[3],"1.18 fold enrichment (6-mer frequency, TF over GST control)"
same,binding signal,[4],"1.27 fold enrichment (6-mer frequency, TF over GST control)"
same,binding signal,[5],"1.3 fold enrichment (6-mer frequency, TF over GST control)"
same,binding signal,[6],"1.39 fold enrichment (6-mer frequency, TF over GST control)"
same,binding signal,[7],"1.13 fold enrichment (6-mer frequency, TF over GST control)"
same,binding signal,[8],"1.21 fold enrichment (6-mer frequency, TF over GST control)"
same,binding signal,[9],"1.31 fold enrichment (6-mer frequency, TF over GST control)"
same,binding signal,[10],"1.24 fold enrichment (6-mer frequency, TF over GST control)"
same,binding signal,[11],"1.23 fold enrichment (6-mer frequency, TF over GST control)"
same,binding signal,[12],"1.35 fold enrichment (6-mer frequency, TF over GST control)"
same,binding signal,[13],"1.17 fold enrichment (6-mer frequency, TF over GST control)"
same,binding signal,[14],"1.21 fold enrichment (6-mer frequency, TF over GST control)"
same,binding signal,[15],"1.25 fold enrichment (6-mer frequency, TF over GST control)"
same,binding signal,[16],"1.16 fold enrichment (6-mer frequency, TF over GST control)"
same,binding signal,[17],"1.2 fold enrichment (6-mer frequency, TF over GST control)"
same,binding signal,[18],"1.73 fold enrichment (6-mer frequency, TF over GST control)"
same,binding signal,[19],"1.27 fold enrichment (6-mer frequency, TF over GST control)"
